Assay results published in ChEMBL document CHEMBL3988442, “University of Dundee, Small-Polar-MMV Screening Library” (2021).
For some assays here: Entries with a potency or affinity are not part of this list.

How the values were obtained:
Design in all cases: scale not given: direction of the effect not stated beside the values
[1] = molecular target: Protein translocase subunit SecA (Escherichia coli (strain K12)) (UniProt P10408); assay: Assay to Identify E. coli SecA ATPase Inhibitors; type: functional; settings: 30 µM
Protein translocase subunit SecA (Escherichia coli (strain K12)), sequence (P10408 whole entry): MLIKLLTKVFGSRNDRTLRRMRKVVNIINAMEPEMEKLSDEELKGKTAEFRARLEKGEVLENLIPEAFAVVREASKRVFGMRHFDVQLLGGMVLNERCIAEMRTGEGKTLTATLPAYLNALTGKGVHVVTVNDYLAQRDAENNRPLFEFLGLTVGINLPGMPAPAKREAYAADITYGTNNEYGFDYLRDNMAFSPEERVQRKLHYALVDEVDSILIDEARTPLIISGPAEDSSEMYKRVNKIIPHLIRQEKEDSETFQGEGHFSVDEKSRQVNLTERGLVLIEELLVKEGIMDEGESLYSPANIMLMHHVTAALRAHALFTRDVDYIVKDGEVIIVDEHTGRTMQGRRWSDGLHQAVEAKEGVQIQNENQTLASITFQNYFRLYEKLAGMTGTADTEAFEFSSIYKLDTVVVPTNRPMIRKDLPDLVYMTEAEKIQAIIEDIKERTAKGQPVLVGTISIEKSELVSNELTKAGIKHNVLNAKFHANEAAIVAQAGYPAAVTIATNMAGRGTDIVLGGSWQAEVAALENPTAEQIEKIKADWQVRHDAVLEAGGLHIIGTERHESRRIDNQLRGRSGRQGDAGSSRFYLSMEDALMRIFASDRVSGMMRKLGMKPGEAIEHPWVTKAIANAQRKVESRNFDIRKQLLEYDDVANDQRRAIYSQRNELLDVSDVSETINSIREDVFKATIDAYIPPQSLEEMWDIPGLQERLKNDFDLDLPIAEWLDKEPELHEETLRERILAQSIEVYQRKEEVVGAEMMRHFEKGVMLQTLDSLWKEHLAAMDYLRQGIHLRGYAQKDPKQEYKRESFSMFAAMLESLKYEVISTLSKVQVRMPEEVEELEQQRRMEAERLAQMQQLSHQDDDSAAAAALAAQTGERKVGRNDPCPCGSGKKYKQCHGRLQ

[2] = molecular target: T1, Ubiquitin-activating enzyme e1, putative (Leishmania donovani (strain BPK282A1)) (UniProt E9BSI1); assay: Leishmania donovani Ubiquitin Activating Enzyme (LdE1); type: functional; settings: 30 µM
T1 sequence (whole entry): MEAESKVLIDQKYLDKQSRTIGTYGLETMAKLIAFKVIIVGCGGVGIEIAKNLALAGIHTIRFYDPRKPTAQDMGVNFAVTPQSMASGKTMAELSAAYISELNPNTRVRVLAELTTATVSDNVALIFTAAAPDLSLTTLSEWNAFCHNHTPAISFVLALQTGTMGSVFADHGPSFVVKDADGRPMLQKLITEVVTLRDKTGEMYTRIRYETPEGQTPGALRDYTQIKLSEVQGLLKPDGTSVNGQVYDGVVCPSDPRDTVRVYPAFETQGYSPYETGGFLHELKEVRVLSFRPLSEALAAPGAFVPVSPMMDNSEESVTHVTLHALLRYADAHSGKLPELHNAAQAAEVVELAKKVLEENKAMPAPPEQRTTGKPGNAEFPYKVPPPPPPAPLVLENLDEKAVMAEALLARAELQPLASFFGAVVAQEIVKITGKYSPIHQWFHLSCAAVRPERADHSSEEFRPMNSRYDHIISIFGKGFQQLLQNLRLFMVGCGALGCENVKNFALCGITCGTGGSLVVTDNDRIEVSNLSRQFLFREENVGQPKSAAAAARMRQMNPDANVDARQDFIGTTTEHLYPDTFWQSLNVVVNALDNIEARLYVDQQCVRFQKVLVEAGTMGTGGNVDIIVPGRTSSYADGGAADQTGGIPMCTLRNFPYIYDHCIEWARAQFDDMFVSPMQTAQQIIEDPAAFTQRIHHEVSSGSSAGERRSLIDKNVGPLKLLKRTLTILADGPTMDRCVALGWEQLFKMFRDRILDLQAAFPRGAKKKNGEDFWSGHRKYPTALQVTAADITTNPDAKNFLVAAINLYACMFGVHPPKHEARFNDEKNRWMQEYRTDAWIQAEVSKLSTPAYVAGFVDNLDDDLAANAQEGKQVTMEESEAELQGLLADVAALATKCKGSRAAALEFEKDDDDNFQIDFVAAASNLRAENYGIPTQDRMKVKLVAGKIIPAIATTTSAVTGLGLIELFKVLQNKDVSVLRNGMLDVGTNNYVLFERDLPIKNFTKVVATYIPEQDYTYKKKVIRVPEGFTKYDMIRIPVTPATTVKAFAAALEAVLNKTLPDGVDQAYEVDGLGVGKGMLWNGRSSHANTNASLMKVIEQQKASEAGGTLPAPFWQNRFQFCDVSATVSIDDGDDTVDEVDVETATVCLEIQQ

[3] = molecular target: Sialic acid-binding Ig-like lectin 9 (Homo sapiens) (UniProt Q9Y336); assay: Hs-Siglec9 ALPHAscreen SOP 20170721; settings: 10 µM
Sialic acid-binding Ig-like lectin 9 (Homo sapiens), sequence (Q9Y336 whole entry): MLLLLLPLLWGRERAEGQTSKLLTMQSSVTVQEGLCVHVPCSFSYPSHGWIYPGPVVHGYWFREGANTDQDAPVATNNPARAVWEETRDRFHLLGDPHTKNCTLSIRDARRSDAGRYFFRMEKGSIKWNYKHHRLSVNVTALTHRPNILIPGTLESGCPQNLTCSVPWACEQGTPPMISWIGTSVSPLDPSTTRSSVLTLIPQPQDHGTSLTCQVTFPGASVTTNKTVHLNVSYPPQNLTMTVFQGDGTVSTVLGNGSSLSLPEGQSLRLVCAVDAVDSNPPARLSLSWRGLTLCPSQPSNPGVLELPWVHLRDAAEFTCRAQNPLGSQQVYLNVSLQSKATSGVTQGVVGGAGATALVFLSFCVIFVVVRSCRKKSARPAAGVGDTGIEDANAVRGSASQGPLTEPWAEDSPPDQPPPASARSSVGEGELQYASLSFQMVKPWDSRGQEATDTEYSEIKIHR

Trypanosoma cruzi = assay: Trypanosoma cruzi phosphomannomutase and mannose-1-phosphate guanylyltransferase assay; type: functional; settings: 10 µM
[4] = molecular target: T2, Arginase-2, mitochondrial (Homo sapiens) (UniProt P78540); assay: in vitro enzyme assay to detect the production of urea directly proportional to the activity of Arginase II; type: functional; settings: 33.3 µM; note: in the data most compounds retested in dose-response had high values
T2 sequence (whole entry): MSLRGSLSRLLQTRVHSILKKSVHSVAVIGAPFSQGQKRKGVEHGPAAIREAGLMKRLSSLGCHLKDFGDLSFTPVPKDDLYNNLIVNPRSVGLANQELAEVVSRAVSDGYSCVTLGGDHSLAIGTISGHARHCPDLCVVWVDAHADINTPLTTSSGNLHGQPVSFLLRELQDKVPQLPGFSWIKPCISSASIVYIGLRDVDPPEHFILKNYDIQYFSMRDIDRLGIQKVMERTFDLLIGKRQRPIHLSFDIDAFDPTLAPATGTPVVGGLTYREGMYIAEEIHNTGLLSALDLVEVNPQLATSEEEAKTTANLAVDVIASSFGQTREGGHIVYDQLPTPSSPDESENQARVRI

[5] = molecular target: T3, Proteasome subunit beta (Trypanosoma cruzi) (UniProt O96673); assay: Trypanosoma cruzi proteasome chymotrypsin-like activity (TcProtChymo) assay.; note: in the data most compounds retested in dose-response had high values; type: functional; settings: 9.37 µM
T3 sequence (whole entry): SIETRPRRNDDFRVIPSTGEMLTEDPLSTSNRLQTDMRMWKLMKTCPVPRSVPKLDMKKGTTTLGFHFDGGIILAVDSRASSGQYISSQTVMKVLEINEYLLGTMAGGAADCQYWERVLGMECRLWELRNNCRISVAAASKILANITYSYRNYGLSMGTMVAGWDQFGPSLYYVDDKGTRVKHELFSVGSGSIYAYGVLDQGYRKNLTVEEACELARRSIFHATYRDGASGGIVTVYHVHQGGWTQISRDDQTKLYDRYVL

Homo sapiens = species on record: Homo sapiens; assay: To identify inhibition of the IFN signalling (Jak-Stat) pathway via expression of an eGFP reporter gene under the control of an IFN-stimulated response element (ISRE) containing MxA promoter.; type: functional; settings: 30 µM
[6] = molecular target: T4, Tyrosyl-tRNA synthetase, putative (Trypanosoma cruzi (strain CL Brener)) (UniProt Q4DSP6); assay: Trypanosoma cruzi tyrosyl tRNA synthetase (TcYRS) _High Tyrosine SOP; type: functional; settings: 30 µM; note: in the data most compounds retested in dose-response had high values
T4 sequence (whole entry): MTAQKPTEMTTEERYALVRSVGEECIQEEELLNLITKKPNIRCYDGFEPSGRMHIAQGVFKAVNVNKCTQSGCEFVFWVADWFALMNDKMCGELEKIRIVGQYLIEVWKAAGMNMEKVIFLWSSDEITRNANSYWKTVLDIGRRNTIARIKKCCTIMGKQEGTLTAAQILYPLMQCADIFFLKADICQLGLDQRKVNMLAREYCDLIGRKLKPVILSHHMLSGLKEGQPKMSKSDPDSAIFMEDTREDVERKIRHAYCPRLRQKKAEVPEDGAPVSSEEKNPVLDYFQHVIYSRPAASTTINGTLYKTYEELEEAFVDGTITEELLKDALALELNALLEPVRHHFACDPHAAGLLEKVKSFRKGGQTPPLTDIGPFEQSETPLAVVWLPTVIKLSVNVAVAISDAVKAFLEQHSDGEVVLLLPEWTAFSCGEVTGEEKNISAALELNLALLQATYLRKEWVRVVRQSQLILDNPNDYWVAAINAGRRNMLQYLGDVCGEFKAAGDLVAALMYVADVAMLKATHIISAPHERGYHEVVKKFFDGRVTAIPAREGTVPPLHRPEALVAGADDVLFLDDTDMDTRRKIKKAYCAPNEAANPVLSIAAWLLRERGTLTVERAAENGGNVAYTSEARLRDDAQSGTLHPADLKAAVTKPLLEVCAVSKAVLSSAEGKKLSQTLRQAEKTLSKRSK

[7] = molecular target: T4, Tyrosyl-tRNA synthetase, putative (Trypanosoma cruzi (strain CL Brener)); assay: Trypanosoma cruzi tyrosyl tRNA synthetase (TcYRS) SOP; type: functional; settings: 30 µM
[8] = molecular target: Chromo domain-containing protein 1 (Saccharomyces cerevisiae (strain ATCC 204508 / S288c) (Baker's yeast)) (UniProt P32657); assay: ScCHD-1 Enzyme Inhibition Assay; type: functional; settings: 30 µM; note: in the data most compounds retested in dose-response had high values
Chromo domain-containing protein 1 (Saccharomyces cerevisiae (strain ATCC 204508 / S288c) (Baker's yeast)), sequence (P32657 whole entry, the tested form may be a part): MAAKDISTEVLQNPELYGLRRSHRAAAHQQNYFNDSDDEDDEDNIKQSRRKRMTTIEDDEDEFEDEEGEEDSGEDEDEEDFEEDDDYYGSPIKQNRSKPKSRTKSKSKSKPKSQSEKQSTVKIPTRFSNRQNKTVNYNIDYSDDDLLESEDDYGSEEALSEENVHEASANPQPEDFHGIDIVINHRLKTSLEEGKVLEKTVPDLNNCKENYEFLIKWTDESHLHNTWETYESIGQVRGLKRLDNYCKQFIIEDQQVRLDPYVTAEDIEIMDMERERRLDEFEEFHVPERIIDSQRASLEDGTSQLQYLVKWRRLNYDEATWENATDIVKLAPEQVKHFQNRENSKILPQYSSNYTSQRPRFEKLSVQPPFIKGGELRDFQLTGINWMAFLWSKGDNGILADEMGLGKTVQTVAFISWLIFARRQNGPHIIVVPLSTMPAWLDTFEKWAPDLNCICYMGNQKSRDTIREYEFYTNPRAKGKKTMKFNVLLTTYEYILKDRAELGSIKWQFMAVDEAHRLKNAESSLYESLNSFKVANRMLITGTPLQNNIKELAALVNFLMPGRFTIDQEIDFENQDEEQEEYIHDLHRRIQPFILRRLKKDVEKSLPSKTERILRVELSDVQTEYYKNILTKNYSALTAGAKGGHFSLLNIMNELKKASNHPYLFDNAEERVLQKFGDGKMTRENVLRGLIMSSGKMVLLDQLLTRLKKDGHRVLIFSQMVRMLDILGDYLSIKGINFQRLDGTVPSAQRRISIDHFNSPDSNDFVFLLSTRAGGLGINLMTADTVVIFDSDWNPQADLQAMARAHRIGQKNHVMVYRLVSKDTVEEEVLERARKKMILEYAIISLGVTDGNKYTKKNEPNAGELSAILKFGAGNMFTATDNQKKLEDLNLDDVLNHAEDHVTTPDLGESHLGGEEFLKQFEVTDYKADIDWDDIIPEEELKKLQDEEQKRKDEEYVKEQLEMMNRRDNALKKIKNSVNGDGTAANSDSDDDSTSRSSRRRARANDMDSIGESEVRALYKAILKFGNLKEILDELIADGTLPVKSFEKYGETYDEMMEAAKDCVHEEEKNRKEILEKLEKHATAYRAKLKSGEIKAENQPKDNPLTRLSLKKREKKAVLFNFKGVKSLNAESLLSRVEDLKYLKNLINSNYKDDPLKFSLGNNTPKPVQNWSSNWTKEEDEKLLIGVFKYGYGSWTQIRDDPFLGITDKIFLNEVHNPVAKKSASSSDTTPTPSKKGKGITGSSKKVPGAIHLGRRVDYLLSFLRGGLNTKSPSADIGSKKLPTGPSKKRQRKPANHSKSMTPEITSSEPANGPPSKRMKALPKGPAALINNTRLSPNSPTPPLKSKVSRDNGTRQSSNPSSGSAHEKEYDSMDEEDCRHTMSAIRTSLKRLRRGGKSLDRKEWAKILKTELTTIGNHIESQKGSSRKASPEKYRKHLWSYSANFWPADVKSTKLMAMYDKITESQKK

| Compound | Percent Effect [1] [%] | Percent Effect [2] [%] | Percent Effect [3] [%] | Percent Effect (Trypanosoma cruzi) [%] | Percent Effect [4] [%] | Percent Effect [5] [%] | Percent Effect (Homo sapiens) [%] | Percent Effect [6] [%] | Percent Effect [7] [%] | Percent Effect [8] [%] |
| --- | --- | --- | --- | --- | --- | --- | --- | --- | --- | --- |
| CCc1nc(C2CCCN2C(=O)c2cc(C3CC3)[nH]n2)no1 (stereo not given) | -3.71 | 5.33 | -4.76 | -5.02 | 1.77 | -1.44 | 12.6 | 3.68 | 5.13 | -6.15 |
| Cc1cccnc1CN(C)CC1(O)CCCN(CC2CCCCC2)C1=O (stereo not given) | -5.13 | -2.7 | 19.5 | 6.69 | 5.94 | 9.76 | 23 | 13.3 | 17.1 | -2.65 |
| CN(C)CC1CN(Cc2ccsc2)Cc2nccn2C1 (stereo not given) | -3.4 | 6.49 | -4.24 | -1.85 | 3.24 | 18.4 | -9.26 | 8.95 | 12.8 | 6.09 |
| CC(=O)N1CCOC2(CCN(C(=O)c3cnoc3C)CC2)C1 | -3.9 | -1.3 | 2.36 | 0.682 | -0.405 | 0.441 | -5.16 | 2.63 | 5.13 | 2.4 |
| c1ccc(CN2CCc3nnc(CN4CCCCC4)n3CC2)nc1 | -8.66 | 1.3 | -4.58 | -3.41 | -4.86 | 18.1 | 0.921 | 0.526 | 2.56 | -0.472 |
| Cc1nc(COc2ccc(CNCC3CN(C)CCO3)cc2)cs1 (stereo not given) | -3.51 | 2.6 | 0.562 | -3.73 | 3.07 | 3.16 | 18.8 | -0.98 | -2.35 | -1.69 |
| CCCN(CC)C(=O)c1cc2c(c3ccccc3n2C)n1C(=O)N(C)C | -6.54 | 11.7 | 4.77 | 0.292 | 4.05 | 6.27 | -7.65 | 6.84 | 10.3 | -0.293 |
| COCc1cccc(NS(=O)(=O)c2cc(C(=O)O)cs2)c1 | -3.18 | 5.13 | -6.44 | 2.91 | 2.46 | 8.11 | 4.97 | 3.35 | 13.2 | -5.54 |
| CCC(=O)N(C)CC(=O)Nc1ccc(Br)cn1 | -6.29 | 2.67 | 0.577 | -4.22 | 1.77 | 6.87 | 8.04 | -0.526 | 2.56 | -5.17 |
| CN1CCN(C(=O)c2cccc(OCc3cscn3)c2)CC1 | -6.48 | 2.56 | -10.9 | -3.1 | -0.41 | -1.62 | 19.3 | 0.478 | 6.02 | 5.6 |
| CC(C)n1ccnc1C1CCN(C(=O)c2cc[nH]n2)CC1 | -1.49 | 8.11 | 10.9 | 5.53 | 14.3 | 13.2 | 31.6 | 7.98 | 19.5 | -4.41 |
| CC(C)c1cc(C(=O)NCCN2CCCS2(=O)=O)n[nH]1 | -3.62 | 15.4 | 0.501 | 0.469 | 4.92 | 18 | -1.8 | -4.31 | 18.1 | -2.98 |
| CN(C)[C@@H]1CN(Cc2ccoc2)C[C@@H]2CCCO[C@@H]21 | 0.454 | -11.7 | 0.192 | -1.46 | -1.62 | 5.74 | -2.15 | 0.526 | -2.56 | -1.39 |
| Cc1ccc(C(=O)N2CCN(CCc3cccs3)CC2)c(=O)[nH]1 | -2.8 | 2.56 | -0.768 | -1.6 | 8.61 | -2.65 | 24.3 | 3.35 | 10.8 | -2.19 |
| CC(Cn1cccn1)NC(=O)NCc1cccs1 (stereo not given) | -2.75 | -66.7 | 2.38 | -4.82 | 0.887 | 13 | 10.9 | 3.68 | 7.69 | -11.3 |
| O=C1CC(c2cccc(O)c2)c2sc(C(=O)O)c(-c3ccccc3)c2N1 (stereo not given) | 7.88 | -10.8 | -0.96 | -8.24 | -10.1 | 13 | 31.3 | -9.04 | -2.44 | -0.195 |
| Cc1nc(C)n(CC2CCCN2Cc2cn(-c3ccccc3)nn2)n1 (stereo not given) | -2.72 | -2.67 | 1.09 | -1 | -1.77 | 2.97 | -1.44 | 3.68 | 0 | -6.83 |
| CN1[C@@H](C(=O)NCC2CC2)C[C@@H]2CN(Cc3ccco3)C[C@@H]21 | -3.17 | 19.5 | -3.11 | -6.57 | 3.65 | 19.5 | 13.8 | 5.8 | 10 | -4.24 |
| N#Cc1ccccc1OCCN1CCn2c(nnc2C2CC2)C1 | 1.03 | 2.67 | -0.123 | -0.602 | -0.444 | 5.85 | -1.08 | 2.63 | 2.56 | -0.472 |
| COCC(=O)N1CCC(c2nccnc2Oc2cccnc2C)CC1 | 0.43 | 14.7 | -6.2 | -3.35 | 4.87 | 15.6 | -0.132 | 0 | 7.5 | -22.1 |
| O=C(CN1CCCC(Cn2cncn2)C1)NCCOc1ccccc1 (stereo not given) | 3.17 | -2.67 | 2.29 | -1.41 | 5.32 | 4.67 | 6.94 | 0.526 | 0 | -6.78 |
| Cc1ccc(C(=O)N2CCC3(CC2)COC(COc2ccccn2)C3)o1 (stereo not given) | -7 | 19.5 | 6.32 | 2.24 | -2.83 | 7.33 | -10.8 | 5.79 | 12.8 | 18.6 |
| c1cc(CN2Cc3nnn(CC4CC4)c3C(COCC3CC3)C2)co1 (stereo not given) | -5.88 | 3.9 | 10.3 | 9.83 | -8.1 | 9.62 | -0.188 | 3.68 | 12.8 | 2.41 |
